Results from PubChem BioAssay AID1851 (National Center for Advancing Translational Sciences (NCATS), 2009).
Values joined by “and” are separate entries in the source; they are usually repeats but may differ in a detail not shown here. Identical values can stand only once. In all, about 16,000 compounds went through this assay and about 2,600 (16%) were called active. About 20% were inconclusive and are not listed. The call rests on the fitted dose curve; in most records, active means well fitted curve in the direction sought with a large enough effect; inconclusive means small, poorly fitted or top-dose-only effect, or effect the other way; inactive means no such curve, though single readings can be large or run the other way. Not all results are given here.
On the % scale 0 is the no-effect control and ±100 the full control effect.

The compounds below were run against Cytochrome P450 2D6 (Homo sapiens) (UniProt P10635) (assay: Cytochrome panel assay with activity outcomes). Settings: recombinant CYP, pro-luciferin dealkylation, luminescence, p450-cyp2d6; series mostly up to 57.1 µM; activity, negative = inhibition: at the top concentration.
Sequence of Cytochrome P450 2D6 (Homo sapiens) (P10635 whole entry, looked up): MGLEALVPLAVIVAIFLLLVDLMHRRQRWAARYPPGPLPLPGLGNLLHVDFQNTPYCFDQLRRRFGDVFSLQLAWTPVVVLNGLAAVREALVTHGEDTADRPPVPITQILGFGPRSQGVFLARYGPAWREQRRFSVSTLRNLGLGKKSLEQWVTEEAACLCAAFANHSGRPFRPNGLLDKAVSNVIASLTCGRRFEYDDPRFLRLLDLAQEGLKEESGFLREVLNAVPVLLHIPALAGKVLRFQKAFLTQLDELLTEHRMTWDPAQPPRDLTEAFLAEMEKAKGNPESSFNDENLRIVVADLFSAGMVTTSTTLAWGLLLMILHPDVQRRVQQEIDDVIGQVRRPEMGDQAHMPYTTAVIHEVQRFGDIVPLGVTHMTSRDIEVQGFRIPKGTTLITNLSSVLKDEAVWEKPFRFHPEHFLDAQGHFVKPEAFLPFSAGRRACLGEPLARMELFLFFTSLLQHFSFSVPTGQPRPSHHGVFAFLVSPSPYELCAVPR
With `Cc1ccc(CN2C(=O)CCC2C(=O)NCc2cccnc2)cc1` (configuration not stated) the “activity, negative = inhibition” value was -15.9% (inactive). With `O=C(O)CONC(=O)c1cc(OCC(F)(F)F)ccc1OCC(F)(F)F` the “activity, negative = inhibition” value was 20.2% (inactive). With `CN(C)CCCN1CC(C(=O)O)CC1=O` (configuration not stated) the “activity, negative = inhibition” value was 19% (inactive). `O=C1CCC(c2ccc(-n3ccnc3)cc2)=NN1` was tested, and the AC50 was 2.51 µM (active). For `CSc1nsc(SC)c1NC(=O)Nc1ccccn1`, the “activity, negative = inhibition” value was 20.4% (inactive). With `Cc1noc(C)c1-c1cc(NCc2ccccc2)ncn1` the “activity, negative = inhibition” value was -7.96% (inactive). `Cc1cccc(-c2nc(CN3CCCC(C(=O)NC4CCCCC4)C3)c(C)o2)c1` (configuration not stated) was tested, and the AC50 was 4.47 µM (active). For `CC(C)Cn1c(-c2ccc(Cl)cc2)cnc1SCC(=O)N1CCOCC1`, the “activity, negative = inhibition” value was -14.5% (inactive). For `O=C(O)c1c[nH]c2cc(OCc3ccccc3)ccc2c1=O`, the activity, negative = inhibition was 4.69% [at 11.4 µM] (inactive). For `CCCn1nc2cc(C(=O)NCc3ccc(C)cc3)ccc2c1OC`, the AC50 was “inactive”. For `Cn1c(=O)c(-c2ccc(Cl)cc2)nc2cnc(N3CCOCC3)nc21`, the “activity, negative = inhibition” value was 0.0181% (inactive). With `COc1ccc(/C=N/OCc2nc3c4c(ncn3n2)Oc2ccc3ccccc3c2C4c2ccccc2)cc1` (configuration not stated) the “activity, negative = inhibition” value was -1.08% (inactive). In the case of `COC(=O)/C=C\CCc1coc(/C=C\CNC(=O)OC)n1`, the activity, negative = inhibition was 8.58% [at 11.4 µM] (inactive). In the case of `Cc1cccc(-n2ncc3c(Nc4c(C)n(C)n(-c5ccccc5)c4=O)ncnc32)c1`, the “activity, negative = inhibition” value was 3.47% (inactive). In the case of `CC(C)c1ccc(Cn2ccc3c4c(N)nc(NC5CC5)nc4ccc32)cc1`, the AC50 was 1 µM (active). With `CN(C)c1ccc(-c2cc(NCc3ccccc3)ncn2)cc1` the “activity, negative = inhibition” value was -17.2% (inactive). With `O=C(CCCn1c(=S)[nH]c2ccc(Br)cc2c1=O)NCC1CCCO1` (configuration not stated) the “activity, negative = inhibition” value was -8.4% (inactive). With `COC(=O)[C@@]1(Cc2ccc(OC)cc2)[C@@H]2[C@@H](CC(=O)[C@H]2CC(=O)C(=O)N(C)C)CN1C(=O)c1ccccc1` the “activity, negative = inhibition” value was -1.73% (inactive). In the case of `N#C/C(=C(\O)C(=O)O)c1ccc(-c2cccc3ccccc23)cc1`, the activity, negative = inhibition was 14.5% [at 11.4 µM] (inactive). In the case of `O=C(Cn1cccc1)NC1CCCCCC1`, the “activity, negative = inhibition” value was 5.48% (inactive). For `Clc1ccc(CN2CCCN(Cc3ccc(Cl)cc3)C2c2cc3ccccc3c3ccccc23)cc1`, the AC50 was 0.2 µM (active). For `CO[C@H]1COC(=O)[C@H]2CCCN2C(=O)C/C=C\[C@@H](C)[C@H](OC)COC(=O)C/C=C\[C@@H]1C`, the “activity, negative = inhibition” value was -7.59% [at 11.4 µM] (inactive). `CN(C)CCCc1cc(C(=O)Nc2ccc(-c3ccncc3)cc2)ccc1O` was tested, and the AC50 was 5.01 µM (active). In the case of `Cc1cc(C(=O)CSc2nnc(N)s2)c(C)n1CCc1ccc(F)cc1`, the AC50 was 7.08 µM (active). For `Cc1ccc(CNC(=O)CCc2c(C)nc3ncnn3c2C)cc1`, the “activity, negative = inhibition” value was -4.52% (inactive). With `c1ccc(Oc2cc(-c3ccccc3)ncn2)cc1` the “activity, negative = inhibition” value was 19.9% (inactive). In the case of `CS(=O)(=O)N1CCC2(CC1)CN(c1ncccn1)C2`, the “activity, negative = inhibition” value was 9.25% (inactive). In the case of `CCOc1ncnc2c1oc1nc(CC(C)C)c3c(c12)CC(C)(C)OC3`, the “activity, negative = inhibition” value was -20.9% (inactive). `COC(=O)[C@@]1(Cc2ccc(OC)cc2)[C@@H]2C(=CC(=O)[C@H]2CC(=O)C(=O)N2CCCC2)CN1C(=O)c1ccccc1` was tested, and the “activity, negative = inhibition” value was -5.71% (inactive). `Cc1ccc(C(=O)NC(=S)NCC(=O)c2ccccc2)cc1` was tested, and the “activity, negative = inhibition” value was -0.0035% (inactive). With `CC(C)(C)c1ccc(C(=O)NCc2ccc(Cl)cc2)cc1` the “activity, negative = inhibition” value was 23.5% (inactive). `CCCCC(=O)NC(=S)Nc1cccc(NC(=O)CC)c1` was tested, and the “activity, negative = inhibition” value was -10.2% (inactive). `Cn1c(=O)c(-c2ccc(Cl)cc2)nc2cnc(Oc3cccc(Cl)c3)nc21` was tested, and the “activity, negative = inhibition” value was 0.522% (inactive). For `CC(C)CN1CCC2(CC1)CCN(C(=O)c1cccc(F)c1)CC2`, the AC50 was 5.01 µM (active). For `CCOC(=O)N1CCN(C(=O)CSCc2nc(-c3ccccc3F)oc2C)CC1`, the “activity, negative = inhibition” value was 6.39% (inactive). With `Cc1nn(-c2ccccc2)c(-c2ccccc2)c1C(=O)O` the “activity, negative = inhibition” value was -6.28% (inactive). `COCC(=O)N1CCC2(CC1)CCN(c1ccccn1)CC2` was tested, and the “activity, negative = inhibition” value was -2.48% (inactive). In the case of `N#C/C(=C\c1cc([N+](=O)[O-])c(N2CCCCC2)cc1N1CCCCC1)c1nn(-c2ccccc2)c(N)c1C#N`, the “activity, negative = inhibition” value was 27.3% (inactive). In the case of `COCCNC(=O)C(c1ccc(C)o1)N(CC1CCCO1)C(=O)Cn1nnc2ccccc21` (configuration not stated), the “activity, negative = inhibition” value was 2.15% (inactive). `Cc1cc(CSc2ccccc2)ccc1NC(=O)COc1ccccc1` was tested, and the “activity, negative = inhibition” value was -20.7% (inactive). With `Cc1cc(C)nc(NS(=O)(=O)c2ccc(N)cc2)n1` the activity, negative = inhibition was -0.0096% [at 25.6 µM] (inactive). `COc1ccc2c(c1)-c1c(sn(-c3ccc(OC)c(OC)c3)c1=S)C(C)(C)N2` was tested, and the “activity, negative = inhibition” value was 21.3% (inactive). `COc1ccc(OC)c(NC(=O)[C@H]2CC=CC[C@H]2C(=O)O)c1` was tested, and the “activity, negative = inhibition” value was 14.4% (inactive). For `CN1CCc2c(c3ccccc3n2Cc2ccccc2)C1`, the AC50 was 3.16 µM (active). `COc1ccc(CC(=O)NCc2ccccn2)cc1OC` was tested, and the “activity, negative = inhibition” value was -3.31% (inactive). For `FC(F)(F)c1cc(-c2ccco2)nc(NCCc2ccccc2)n1`, the AC50 was 5.01 µM (active). For `CC1=C(C(N)=O)C(c2ccccn2)n2nc(SCc3ccccc3Cl)nc2N1` (configuration not stated), the “activity, negative = inhibition” value was -0.385% (inactive). With `CCc1cc2c(nc1CC)CCN(CC/C(C)=N/O[C@@H](C)c1cn([C@H](CO)Cc3ccccc3)nn1)C2` the activity, negative = inhibition was 2.14% [at 11.4 µM] (inactive). `CN(CCc1ccccn1)c1ccc2c(c1)Cc1ccccc1-2` was tested, and the AC50 was 3.16 µM (active). For `COc1ccccc1CNc1ncnc2ccc(-c3ccccc3CN(C)C)cc12`, the AC50 was 2.51 µM (active). `CC(C)CN1CCCC2(CCN(C(=O)c3csnn3)CC2)C1` was tested, and the AC50 was 5.01 µM (active). `O=C1C[C@H](c2ccccc2)[C@@H](c2ccc(Br)cc2)O1` was tested, and the activity, negative = inhibition was -20.8% [at 11.4 µM] (inactive). `CN1CC[C@@]2(CCCN(C(=O)c3cc(C(F)(F)F)cc(C(F)(F)F)c3)C2)C1` was tested, and the “activity, negative = inhibition” value was -4.22% (inactive). For `COC(=O)c1ccccc1-c1ccc(/C=C2\C(=O)N(c3ccccc3)N=C2c2ccccc2)o1`, the “activity, negative = inhibition” value was -3.39% (inactive). For `Nc1ccccc1S(N)(=O)=O`, the activity, negative = inhibition was -5.43% [at 25.6 µM] (inactive). For `C/C(CCN1CCc2nc(-c3ccccc3)c(-c3ccccc3)cc2C1)=N\O[C@@H](C)c1cn([C@H](CO)Cc2ccccc2)nn1`, the activity, negative = inhibition was -8.59% [at 11.4 µM] (inactive) and -16.7% [at 11.4 µM] (inactive). With `NCCCCCCCCCCNS(=O)(=O)c1cccc2c(Cl)cccc12` the AC50 was 1.26 µM (active). For `CCCOc1ccc(-c2nc(N)n[nH]2)cc1`, the “activity, negative = inhibition” value was -9.35% (inactive). With `O=C1Nc2ccc(F)cc2C12SCCS2` the “activity, negative = inhibition” value was -4.91% (inactive). With `CCOC(=O)c1cnn(-c2nc(-c3ccc(F)cc3)cs2)c1C(F)(F)F` the “activity, negative = inhibition” value was -14.3% (inactive). In the case of `COc1ccccc1Cn1nnc2c(=O)[nH]c(C3CCN(C(=O)c4ccc(C)cc4)CC3)nc21`, the “activity, negative = inhibition” value was -27.8% (inactive). With `O=C(CCc1ccccc1)NNC(=O)c1ccco1` the “activity, negative = inhibition” value was 21.7% (inactive).
